# Reference: PubChem BioAssay (EPA / NIEHS)
# The source made the active and inactive calls. The calls were made as follows: active = hit-call score of the fitted dose curve at least 0.9, where 1 is the maximum; inactive = score below 0.9.
# Test: BSK_KF3CT_SRB: Viability Assessment in the BioMAP Diversity Plus: KF3CT Assay (AID 2283069);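 also: total protein by sulforhodamine B staining as a cytotoxicity measure; read 24 h after compound addition; fitted for both signal gain and loss against DMSO baseline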
# Conditions: primary human keratinocytes with fibroblasts
# Method in brief: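 Human primary keratinocyte plus foreskin fibroblast co-culture exposed to chemicals for 24 h. Total protein measured by 0.1% sulforhodamine B staining after 10% TCA fixation, read at 560 nm; bidirectional fitting versus DMSO baseline.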
SMILES,AC50,outcome
COc1ccc2sc(C(=O)Nc3nnn[nH]3)c(OC(C)C)c2c1,26.1 µM (active),
CN(C)c1ccc(N=NS(=O)(=O)O)cc1,,inactive
Nc1nc2ncc(CNc3ccc(C(=O)N[C@@H](CCC(=O)O)C(=O)O)cc3)nc2c(=O)[nH]1,,inactive
CCn1nc(Cc2ccccc2)cc1C1CCN(C[C@H]2C[C@H](N(C)[C@@H](C(=O)O)C(C)C)C[C@@H]2c2cccc(F)c2)CC1,,inactive
Cc1ccc(C)c(O)c1,,inactive
C=CC(=C)CCC=C(C)C,,inactive
O=C1OC(=O)C2C3C=CC(C3)C12 (stereo not given),,inactive
CCOC(=O)COc1ccc2c(c1)CC(NCC(O)c1cccc(Cl)c1)CC2 (stereo not given),,inactive
CCOCCOCCOCCO,,inactive
CCCC(=O)OCC,,inactive
O=C(O)c1cc(N=Nc2ccc(S(=O)(=O)Nc3ccccn3)cc2)ccc1O,,inactive
O=C(NS(=O)(=O)/C=C/c1ccccc1)c1ccc(F)cc1Cl,,inactive
C[C@](N)(Cc1ccc(O)c(O)c1)C(=O)O,,inactive
CCCCC(CC)COC(=O)CCCCCCCCC(=O)OCC(CC)CCCC (stereo not given),,inactive
CCCCCCCCCCCCc1ccccc1,,inactive
O=P(OC(CCl)CCl)(OC(CCl)CCl)OC(CCl)CCl,,inactive
CNS(=O)(=O)c1cc(C(=O)N2CCC(CCN3C4CCC3CC(n3c(C)nc5ccccc53)C4)(c3cccc(F)c3)CC2)c(Cl)cc1F (stereo not given),,inactive
Oc1ccc2c(c1)-c1ccccc1C2,,inactive
CC(C)CCCCCCOC(=O)c1ccc(C(=O)OCCCCCCC(C)C)c(C(=O)OCCCCCCC(C)C)c1,,inactive
O=C(O)CCN(C1(C(=O)NO)CCCC1)S(=O)(=O)c1ccc(Oc2ccc(F)cc2)cc1,,inactive
